High-throughput results as filed in PubChem BioAssay.
This is a sample that favours compounds with a hit; in the whole collection about 12% have one here.
G9a inh: qHTS Assay for Inhibitors of Histone Lysine Methyltransferase G9a. G9a H3K9 monomethylation, AlphaScreen, 2 h. Potency, µM (doses to about 102 µM), for the others: top-dose activity, negative = inhibition, hits mostly inhibitors. hit rate 8.8% among 350,000. AID 504332, 2011; further: on the % scale 0 is the no-effect control and ±100 the full control effect; nearly all actives have a fitted effect of over 75% in size
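AlphaScreen read-out: biotin-H3K9 peptide (500 nM) methylation by 20 nM enzyme with 20 uM SAM, 2 h at room temperature after 15 min compound preincubation; anti-monomethyl H3K9 antibody plus donor/acceptor beads, 10 min dark.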
JMJD2A Tudor: qHTS Assay for Inhibitors of JMJD2A-Tudor Domain | AlphaScreen JMJD2A-Tudor / H3K4me3 peptide binding | hit rate 4.4% among 390,000 | AID 504339, 2011 | Potency, µM (doses to about 114 µM), without a hit: top-dose activity change, negative = inhibition, usual class: inhibitors; further: on the % scale 0 is the no-effect control and ±100 the full control effect; nearly all actives have a fitted effect of over 50% in size
Target sequence (O75164 whole entry, looked up, the tested form may be a part): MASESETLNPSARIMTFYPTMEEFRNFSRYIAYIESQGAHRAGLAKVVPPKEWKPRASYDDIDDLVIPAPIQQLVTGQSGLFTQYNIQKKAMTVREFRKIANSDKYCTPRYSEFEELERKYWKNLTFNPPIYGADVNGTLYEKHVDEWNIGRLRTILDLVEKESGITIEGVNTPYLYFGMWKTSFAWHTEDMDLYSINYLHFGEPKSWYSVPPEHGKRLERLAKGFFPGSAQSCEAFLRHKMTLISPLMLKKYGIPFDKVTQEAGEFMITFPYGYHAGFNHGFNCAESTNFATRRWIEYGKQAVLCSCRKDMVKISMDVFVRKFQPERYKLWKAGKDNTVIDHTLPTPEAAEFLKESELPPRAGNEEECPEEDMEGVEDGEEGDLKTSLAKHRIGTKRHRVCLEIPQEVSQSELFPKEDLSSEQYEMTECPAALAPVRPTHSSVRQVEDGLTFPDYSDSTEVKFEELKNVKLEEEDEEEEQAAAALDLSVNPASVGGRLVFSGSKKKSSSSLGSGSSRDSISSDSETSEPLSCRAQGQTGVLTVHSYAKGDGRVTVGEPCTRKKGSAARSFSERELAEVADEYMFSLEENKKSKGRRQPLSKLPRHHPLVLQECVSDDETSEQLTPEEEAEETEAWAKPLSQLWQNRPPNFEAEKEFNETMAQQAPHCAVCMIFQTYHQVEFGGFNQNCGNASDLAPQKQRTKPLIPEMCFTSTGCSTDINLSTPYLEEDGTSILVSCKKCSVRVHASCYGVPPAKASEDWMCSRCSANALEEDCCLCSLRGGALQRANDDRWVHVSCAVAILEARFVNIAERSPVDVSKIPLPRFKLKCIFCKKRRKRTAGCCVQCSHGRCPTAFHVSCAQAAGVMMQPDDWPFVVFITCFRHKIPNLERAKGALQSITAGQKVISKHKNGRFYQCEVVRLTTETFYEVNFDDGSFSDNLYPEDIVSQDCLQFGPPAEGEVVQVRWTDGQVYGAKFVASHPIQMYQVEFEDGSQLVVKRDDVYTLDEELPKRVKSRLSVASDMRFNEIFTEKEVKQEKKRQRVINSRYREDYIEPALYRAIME
BAZ2B block: qHTS Assay for Inhibitors of BAZ2B. Bromodomain adjacent to zinc finger domain protein 2B (Homo sapiens), Q9UIF8. AlphaScreen BAZ2B-H3K14Ac peptide displacement. Potency, µM (top dose mostly 114 µM), for inactives: at the top dose activity change, negative = inhibition, hits mostly inhibitors. hit rate 4.4% among 360,000. AID 504333, 2011; further: on the % scale 0 is the no-effect control and ±100 the full control effect; nearly all actives have a fitted effect of over 60% in size
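AlphaScreen luminescence quantifies BAZ2B engagement of H3K14Ac peptide; the protein and biotinylated peptide are both at 50 nM final, buffer PBS pH 7.4 with 0.01% Tween-20, all steps at room temperature.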
L3MBTL1 block: qHTS Assay for the Inhibitors of L3MBTL1; Lethal(3)malignant brain tumor-like protein 1 (Homo sapiens), Q9Y468; Potency, µM (highest dose often 57.1 µM), inactives show top-dose activity, negative = inhibition, most hits filed as inhibitors; hit rate 0.66% among 230,000; AlphaScreen L3MBTL1–H3K9me1 peptide binding; further: on the % scale 0 is the no-effect control and ±100 the full control effect; nearly all actives have a fitted effect of over 60% in size
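L3MBTL1 (50 nM) pre-complexed 30 min with biotinylated H3(1-15)K9me1 peptide (75 nM), then compounds added for 30 min at room temperature; AlphaScreen streptavidin donor/nickel chelate acceptor beads (10 ug/mL final) read after 30 min dark incubation.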
Sfp inh: qHTS Assay for Inhibitors of Bacillus subtilis Sfp phosphopantetheinyl transferase (PPTase); hit rate 3.5% among 310,000; Potency, µM, inactives show largest response in the series, negative = inhibition, most hits filed as inhibitors; 4'-phosphopantetheinyl transferase ffp (Bacillus subtilis), Q9F4F7; Biochemical Sfp PPTase activity, qHTS;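 further: the enzyme is Sfp with the accession as filed and its product quenches rhodamine fluorescence; 0% = enzyme reaction without inhibitor and -100% = no enzyme wells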
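After 15 min at room temperature with compound, 15 nM Sfp received 5 uM rhodamine-CoA plus 12.5 uM BHQ-2-ybbR (50 mM Hepes pH 7.6, 10 mM MgCl2). Rate came from the fluorescence difference over 30 min, ex 525/em 598 nm.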
HP1b binding inh: HTS for Inhibitors of HP1-beta Chromodomain Interactions with Methylated Histone Tails | AlphaScreen HP1-beta / biotin-H3K9me3 peptide binding | Potency, µM (titrated, usually from 114 µM), without a hit: top-dose activity change, negative = inhibition, actives largely listed as inhibitors | hit rate 0.56% among 390,000; further: nearly all actives have a fitted effect of over 70% in size
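HP1-beta protein (50 nM final) preincubated 30 min at room temperature with biotinylated H3(1-18)K9me3 peptide (50 nM) in PBS pH 7.4, 0.01% Tween-20, then compound added for 30 min. AlphaScreen streptavidin donor/nickel chelate acceptor beads (10 ug/mL final), 30 min dark, luminescence read.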
Numbers without * were called inactive; [ ] = another dose, or the depositor's remark. The call rests on the fitted dose curve; in most records, active means well fitted curve in the direction sought with a large enough effect; inconclusive means small, poorly fitted or top-dose-only effect, or another doubt; inactive means no such curve, though single readings can be large; an effect the other way counts as inactive or inconclusive. Potency means the concentration at half of the fitted maximal effect.

Cc1ccccc1N1CCN(Cc2cc3c(cc2[N+](=O)[O-])OCO3)CC1 was read as JMJD2A Tudor -26%, BAZ2B block inconclusive, L3MBTL1 block -8%, Sfp inh -16% and HP1b binding inh 8%.
Screening CCC(C)C(NC(=O)OC(C)(C)C)C(=O)NC1COC2CC(n3ccc(NC(C)=O)nc3=O)OC12 (configuration not stated) returned JMJD2A Tudor 3%, Sfp inh 11% and HP1b binding inh 25%.
Screening CC[n+]1ccc(C)c2cc(SC(F)(F)F)ccc21 returned G9a inh 7.9µM*, JMJD2A Tudor -22%, BAZ2B block -17%, Sfp inh 5% and HP1b binding inh 60%.
`CCN(CC)CCCN1C(=O)C(O)=C(C(=O)c2ccc(C)o2)C1c1ccc(C)o1` (configuration not stated) gave G9a inh 20µM*, JMJD2A Tudor inconclusive, BAZ2B block -30%, L3MBTL1 block 1%, Sfp inh -9% and HP1b binding inh 43%.
CNc1ccc(S(=O)(=O)NCC(=O)OC(C)C(=O)N(C)Cc2ccccc2)cc1[N+](=O)[O-] (configuration not stated) was read as G9a inh 1%[12.7 µM], JMJD2A Tudor -25%, BAZ2B block -5%, L3MBTL1 block -7% and HP1b binding inh 10%.
Screening O=C(O)c1cc2ccccc2cn1 returned JMJD2A Tudor 0.32µM* and HP1b binding inh 0%[57 µM].
For C=C1CCN(C(CC(C)C)C(=O)NCc2ccc(Cl)c(Cl)c2)S(=O)(=O)c2ccccc21 (configuration not stated) the results were JMJD2A Tudor -8%, Sfp inh 11% and HP1b binding inh 25%.
For NC(=O)c1c(NC(=O)c2ccccc2)sc2c1CCC2 the results were G9a inh -44%, JMJD2A Tudor -12%, BAZ2B block inconclusive, Sfp inh -3% and HP1b binding inh 68%.
For S=c1[nH]nc(COc2ccc3c(c2)OCO3)n1-c1ccccc1 the results were G9a inh 0.71µM*, JMJD2A Tudor 40µM*, BAZ2B block -34%, L3MBTL1 block 10%[11.4 µM], Sfp inh 40µM* and HP1b binding inh 3%.
For CCCCn1c(SCC(=O)NCc2ccco2)nc2ccccc2c1=O the results were G9a inh -68%, JMJD2A Tudor -20%, BAZ2B block -2%, Sfp inh 9% and HP1b binding inh 24%.
Screening C=CCn1c(CSc2ccc(C)cc2)n[nH]c1=S returned G9a inh 8.9µM*, JMJD2A Tudor 12%, BAZ2B block -25%, Sfp inh -6% and HP1b binding inh 63%.
`O=c1[nH]c(-[n+]2ccc3ccccc3c2)c(/C=N/N=C(\[O-])c2ccccc2)s1` gave G9a inh inconclusive, JMJD2A Tudor -9%, BAZ2B block -18%, Sfp inh -4% and HP1b binding inh 35%.
COc1ccc(C(=O)Nc2ccc3c(c2)N(C2CCCC2)C(=O)c2ccccc2S3)cc1OC was read as G9a inh -2%[59 µM], JMJD2A Tudor -30%, BAZ2B block -17% and HP1b binding inh 15%.
For NS(=O)(=O)c1ccc(NC(=O)COC(=O)CSc2n[nH]c(-c3ccccc3)n2)cc1 the results were G9a inh 32µM*, JMJD2A Tudor -6%, BAZ2B block -8%, L3MBTL1 block 0%, Sfp inh 8% and HP1b binding inh 35%.
For CC(C)COc1ccc(C(=O)N2CCCCC2CCN2CCOCC2)cc1 (configuration not stated) the results were G9a inh -8%[59 µM], JMJD2A Tudor -16%, BAZ2B block -6% and HP1b binding inh 15%.
CC(C)C(=O)NC(c1ccc(Cl)cc1Cl)c1ccc2cccnc2c1O (configuration not stated) was read as G9a inh 44%[0.501 µM], JMJD2A Tudor -14%, BAZ2B block inconclusive, L3MBTL1 block 1%[2.29 µM], Sfp inh 6% and HP1b binding inh 34%.
Screening Cc1cc(C)c2ccc(N)nc2c1O returned G9a inh inconclusive, JMJD2A Tudor -6%[57.1 µM], BAZ2B block 10%, L3MBTL1 block 4%, Sfp inh 15% and HP1b binding inh 13%.
`Cc1cnc(=O)[nH]c1SCc1ccc([N+](=O)[O-])cc1` gave G9a inh 63µM*, JMJD2A Tudor -29%, BAZ2B block inconclusive, Sfp inh 1% and HP1b binding inh 12%.
`CCN(CC)S(=O)(=O)c1cccc(N=Nc2sc(N)nc2C)c1` gave G9a inh 40µM*, JMJD2A Tudor 35µM*, BAZ2B block 11µM*, Sfp inh -2% and HP1b binding inh inconclusive.
Screening Cc1cc(C)c(NC(=O)Cn2c(=O)n(CCC(=O)NCc3ccccc3Cl)c(=O)c3sccc32)c(C)c1 returned G9a inh 6%[59 µM], JMJD2A Tudor 3%, BAZ2B block 0% and HP1b binding inh 19%.
Screening CCOc1ccc(NC(=O)CC(C)O)cc1 (configuration not stated) returned G9a inh 21%[59 µM] and Sfp inh -3%.
Screening CC1CCc2c(sc3[nH]c(=S)n(C)c(=O)c23)C1 (configuration not stated) returned G9a inh 3.5µM*, JMJD2A Tudor inconclusive, BAZ2B block 5%, Sfp inh 79µM* and HP1b binding inh inconclusive.
Screening CCC(C)Nc1nc(-c2ccc3c(c2)NC(=O)CO3)cs1 (configuration not stated) returned G9a inh 50µM*, JMJD2A Tudor inconclusive, BAZ2B block inconclusive, L3MBTL1 block 1%, Sfp inh inconclusive and HP1b binding inh -1%.
Screening COc1ccc(CC(=O)OCC(=O)Nc2cc(S(=O)(=O)N3CCOCC3)ccc2N2CCCC2)cc1 returned G9a inh 40µM*, JMJD2A Tudor -11%, BAZ2B block 1%, L3MBTL1 block inconclusive, Sfp inh -5% and HP1b binding inh -3%.
`O=C(NC1CCCC1)C(c1ccncc1)N(Cc1ccco1)C(=O)c1ccc(-c2ccccc2)[nH]1` (configuration not stated) gave G9a inh inconclusive, JMJD2A Tudor inconclusive, BAZ2B block 35µM*, Sfp inh inconclusive and HP1b binding inh inconclusive.
